Measurements: PubChem BioAssay
Calls of active or inactive are those of the source. Unless noted, how the calls were made is not given here.

Legend:
[1] = compound effects on lung adenocarcinoma cell viability – A549, calcein-AM fluorescence, 48 h, basal, profiling panel (AID 1162); conditions: higher = more signal; further: test concentration not given here
[2] = compound effects on differentiated 3T3-L1 adipocyte viability – cell-based, 3T3-L1 adipocytes, calcein-AM fluorescence, 48 h, basal, profiling panel (AID 1163); conditions: 3T3-L1 adipocytes viability, higher = more signal; further: test concentration not given here
[3] = compound effects on hepatocellular carcinoma cell viability – HepG2, calcein-AM fluorescence, 48 h, basal, profiling panel (AID 1164); conditions: higher = more signal; further: test concentration not given here
[4] = compound effects on multiple myeloma cell viability – MM1S, calcein-AM fluorescence, 48 h, basal, profiling panel (AID 1165); conditions: higher = more signal; further: test concentration not given here
[5] = calcein-AM signal in unstimulated myeloma cells – cell-based, calcein-AM fluorescence, 48 h, PK04 Diversity Set, profiling panel (AID 1166); conditions: RPMI8226 myeloma viability, higher = more signal;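 further: cells grown under basal conditions without added stimulus; test concentration not given here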
[6] = JC-1 mitochondrial signal, unstimulated HepG2 cells – cell-based, JC-1 fluorescence, 24 h, 100 nL compound, profiling panel (AID 1167); conditions: HepG2 mitochondrial potential, higher = more signal; further: test concentration not given here
[7] = JC-1 mitochondrial signal, unstimulated adipocytes – cell-based, JC-1 fluorescence, 3T3-L1 adipocytes, 24 h, 100 nL compound, profiling panel (AID 1168); conditions: JC-1 mitochondrial fluorescence, higher = more signal, called active from +8 up or from −8 down; further: test concentration not given here
[8] = JC-1 mitochondrial signal, unstimulated myeloma cells – cell-based, JC-1 fluorescence, RPMI8226, 24 h, 100 nL compound, profiling panel (AID 1169); conditions: JC-1 mitochondrial potential fluorescence, higher = more signal; further: test concentration not given here
[9] = JC-1 mitochondrial signal, unstimulated MM1S myeloma – cell-based, JC-1 fluorescence, 24 h, 100 nL compound, profiling panel (AID 1170); conditions: MM1S mitochondrial potential, higher = more signal; further: test concentration not given here
[10] = resazurin metabolic signal in A549 cells – cell-based, resazurin fluorescence, 24 h, PK04 Diversity Set, profiling panel (AID 1171); conditions: A549 viability, higher = more signal, called active from +8 up or from −8 down; further: test concentration not given here
[11] = resazurin metabolic signal in HepG2 cells – cell-based, resazurin fluorescence, 24 h, PK04 Diversity Set, profiling panel (AID 1172); conditions: HepG2 viability, higher = more signal; further: test concentration not given here
[12] = budding yeast growth changes without added modifier – OD600, strain BY4716, 24 h, basal condition, primary screen (AID 1173); conditions: S. cerevisiae BY4716 growth, OD600, 24 h; higher = more signal, called active from +8 up or from −8 down
[13] = viability profiling in MM1S myeloma cells – cell-based, resazurin fluorescence, basal, 24 h, PK04 Diversity Set, profiling panel (AID 1174); conditions: higher = more signal, called active from +8 up or from −8 down; further: test concentration not given here
[14] = target: Dihydroorotate dehydrogenase (quinone), mitochondrial (Plasmodium falciparum (isolate 3D7)) (UniProt Q08210); experiment: inhibition of P. falciparum DHODH – biochemical, C-terminal His tag, absorbance 600 nm, primary screen (AID 1175); conditions: PfDHODH enzyme, DCIP absorbance 600 nm; higher = more signal, called active from +8 up or from −8 down;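 further: recombinant parasite enzyme with a five histidine tag at its C terminus; test concentration not given here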
[15] = inhibition of PAO1 biofilm formation – strain PAO1, LB-PBS medium, absorbance 600 nm, primary screen (AID 1176); further: test concentration not given here; conditions: P. aeruginosa PAO1 growth/biofilm, A600, 12 h; higher = more signal
[16] = growth modulation of vineyard yeast isolate – strain RM11-1a, OD600, basal, 24 h, primary screen (AID 1177);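 further: cultures grown under basal conditions with no added stressor; test concentration not given here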; conditions: S. cerevisiae RM11-1a growth, OD600, 24 h; higher = more signal, called active from +8 up or from −8 down
[17] = growth of efflux-deficient E. coli DRC39 – strain DRC39, OD650, 24 h, E. coli filamentation inducers, primary screen (AID 1178);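 further: growth measured as culture turbidity by optical density at 650 nm; test concentration not given here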; conditions: E. coli DRC39 acrAB, higher = more signal, called active from +8 up or from −8 down
[18] = growth of efflux-deficient E. coli DRC39 – strain DRC39, OD650, 48 h, E. coli filamentation inducers, primary screen (AID 1179);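 further: screen aims at cell division blockers that make cells filament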; conditions: E. coli DRC39 delta-acrAB growth, higher = more signal, called active from +8 up or from −8 down
[19] = viability profiling in RPMI8226 myeloma cells – cell-based, resazurin fluorescence, basal, 24 h, PK04 Diversity Set, profiling panel (AID 1180); conditions: higher = more signal;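 further: RPMI8826 multiple myeloma cell line at 5000 cells per well; test concentration not given here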
[20] = target: E3 ubiquitin-protein ligase XIAP (Homo sapiens) (UniProt P98170); experiment: small molecules binding XIAP protein – biophysical, small-molecule microarray, fluorescence 635 nm, primary screen (AID 1181); conditions: higher = more signal;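 further: score merges 667 nm emission and signal to noise over triplicate slides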
Chain of E3 ubiquitin-protein ligase XIAP (Homo sapiens) (P98170 whole entry, looked up): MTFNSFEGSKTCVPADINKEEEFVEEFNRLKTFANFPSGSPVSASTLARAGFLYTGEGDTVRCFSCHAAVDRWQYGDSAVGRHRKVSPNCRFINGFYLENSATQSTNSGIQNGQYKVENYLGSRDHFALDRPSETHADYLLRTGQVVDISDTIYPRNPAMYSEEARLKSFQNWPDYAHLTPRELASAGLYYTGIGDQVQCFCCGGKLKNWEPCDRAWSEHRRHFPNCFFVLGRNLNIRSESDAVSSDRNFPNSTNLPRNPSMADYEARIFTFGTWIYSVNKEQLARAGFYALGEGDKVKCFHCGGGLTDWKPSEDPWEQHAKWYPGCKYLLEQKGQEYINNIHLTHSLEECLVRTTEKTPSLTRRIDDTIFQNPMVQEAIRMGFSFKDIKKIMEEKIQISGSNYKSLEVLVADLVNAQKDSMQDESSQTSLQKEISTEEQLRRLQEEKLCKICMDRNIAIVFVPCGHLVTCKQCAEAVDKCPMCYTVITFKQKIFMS

Chain of Dihydroorotate dehydrogenase (quinone), mitochondrial (Plasmodium falciparum (isolate 3D7)) (Q08210 whole entry, looked up): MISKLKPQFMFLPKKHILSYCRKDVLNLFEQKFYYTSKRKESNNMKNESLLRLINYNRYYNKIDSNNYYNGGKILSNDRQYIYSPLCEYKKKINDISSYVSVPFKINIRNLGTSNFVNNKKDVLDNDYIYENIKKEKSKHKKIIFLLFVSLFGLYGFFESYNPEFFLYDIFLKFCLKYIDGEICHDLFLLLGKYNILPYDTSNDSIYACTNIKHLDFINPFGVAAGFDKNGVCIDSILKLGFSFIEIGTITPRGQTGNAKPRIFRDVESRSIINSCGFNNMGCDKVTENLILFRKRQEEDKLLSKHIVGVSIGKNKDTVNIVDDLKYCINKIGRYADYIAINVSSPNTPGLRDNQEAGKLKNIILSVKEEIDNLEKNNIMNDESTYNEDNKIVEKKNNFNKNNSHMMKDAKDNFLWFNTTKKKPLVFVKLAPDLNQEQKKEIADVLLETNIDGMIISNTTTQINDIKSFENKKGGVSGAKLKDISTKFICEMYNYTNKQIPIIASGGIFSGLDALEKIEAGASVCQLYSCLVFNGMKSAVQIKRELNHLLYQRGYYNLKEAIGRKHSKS

SMILES | z-score [1] | z-score [2] | z-score [3] | z-score [4] | z-score [5] | z-score [6] | z-score [7] | z-score [8] | z-score [9] | z-score [10] | z-score [11] | z-score [12] | z-score [13] | composite z-score [14] | z-score [15] | z-score [16] | z-score [17] | z-score [18] | z-score [19] | composite z-score [20]
C=C[C@@H](CO)N(Cc1ccc(OC)cc1)S(=O)(=O)c1ccc(Br)cc1 | 1.49 | 0.773 | 0.349 | 1.39 | 0.613 | 0.622 | 2.05 (inactive) | 0.359 | -0.159 | 1.23 (inactive) | 1.04 | -5.71 (inactive) | -0.495 (inactive) | -2.32 (inactive) | -0.152 (inactive) | -1.99 (inactive) | 1.66 (inactive) | 1.88 (inactive) | -0.455 | -0.434
CCCCC=C[C@@H](NC(=O)OCc1ccccc1Cl)c1ccccc1 | -1.28 | -1.2 | -0.661 | -0.919 | -0.871 | 0.359 | -0.337 (inactive) | -0.623 | -1.03 | 0.297 (inactive) | -0.656 | 1.33 (inactive) | -1.19 (inactive) | 0.0518 (inactive) | 0.84 (inactive) | 1.48 (inactive) | -1.32 (inactive) | -0.892 (inactive) | -1.2 | 0.0137
CCOC(=O)C[C@H]1[C@H](OC(=O)Cc2ccc3c(c2)OCO3)[C@@H](NC(=O)c2ccc3ccccc3n2)c2cc(OCCCO)ccc2N1C(=O)c1ccccc1 | 0.776 | 0.288 | 0.731 | 0.26 | -1.09 | 2.52 | 0.0925 (inactive) | -0.169 | -1.07 | 0.231 (inactive) | 0.374 | -0.407 (inactive) | -1.51 (inactive) | -0.32 (inactive) | -0.325 (inactive) | 0.946 (inactive) | -0.247 (inactive) | 0.208 (inactive) | -0.139 | 0.134
COCCCNC(=O)[C@@]1(CCC(=O)OC(C)(C)C)N=C(c2ccc(OCCCO)cc2)O[C@H]1c1ccccc1N=[N+]=[N-] | 0.618 | 0.251 | 0.977 | -1.21 | -1.16 | 1.74 | 3.98 (inactive) | -1.15 | -0.386 | 1.38 (inactive) | 1.6 | -0.497 (inactive) | -0.0477 (inactive) | -0.291 (inactive) | -0.165 (inactive) | 0.252 (inactive) | 1.42 (inactive) | 0.268 (inactive) | 0.72 | -0.0773
COc1cc2c(cc1O)C(C1CC1)N(C)CC2 (stereo not given) | 0.368 | 0.381 | 0.575 | 0.533 | -0.393 | 0.283 | 0.883 (inactive) | 0.0965 | 1.87 | -0.348 (inactive) | 0.0514 | -0.391 (inactive) | 0.509 (inactive) | -0.501 (inactive) | -0.572 (inactive) | -0.0321 (inactive) | 0.115 (inactive) | 0.0029 (inactive) | -0.0158 | 0.175
CCCCCN1CC=CC23O[C@@H]4/C=C\CCC(C)OC(=O)C4[C@H]2C(=O)N(C(CO)C(C)C)[C@@H]3C1=O (stereo not given in full) | -0.588 | 0.214 | -0.272 | 1.82 | 0.216 | -0.224 | -0.0517 (inactive) | 0.699 | -0.577 | 0.829 (inactive) | 0.713 | -0.82 (inactive) | -0.502 (inactive) | -1.74 (inactive) | 0.193 (inactive) | -0.116 (inactive) | 0.451 (inactive) | 0.236 (inactive) | 1.41 | 0.0627
COc1cccc(C)c1NC(=O)O[C@H]1[C@H](OC(=O)Nc2ccccc2-c2ccccc2)[C@H](OC(=O)Nc2ccccc2-c2ccccc2)[C@@H](OC)O[C@@H]1CO | -0.889 | 0.328 | 0.56 | -0.632 | -2.77 | -0.214 | 1.33 (inactive) | 0.198 | 0.143 | -1.11 (inactive) | -0.589 | -0.342 (inactive) | -1.13 (inactive) | -0.0569 (inactive) | 1.11 (inactive) | 1.25 (inactive) | -0.469 (inactive) | 0.0517 (inactive) | -0.575 | 0.248
CC(C)N1C(=O)C[C@@](C(=O)NC2CC2)(c2ccc([N+](=O)[O-])cc2)[C@H]1c1ccc(CO)cc1 | 0.219 | 1.98 | 1.03 | 0.941 | -1.73 | 0.347 | -0.0995 (inactive) | -0.416 | 0.059 | -0.0786 (inactive) | -0.557 | -0.693 (inactive) | 0.616 (inactive) | -0.236 (inactive) | 1.6 (inactive) | -0.437 (inactive) | 0.209 (inactive) | 0.167 (inactive) | 0.499 | 0.236
C=CCNC(=O)[C@@H]1[C@H]2C(=O)O[C@H](c3ccccc3)[C@H](c3ccccc3)N2[C@H](c2ccccc2OCCO)[C@@]12C(=O)Nc1ccc(C#CCCO)cc12 | -0.368 | 0.953 | 0.151 | -0.66 | -0.485 | -0.699 | 0.959 (inactive) | -0.435 | -0.608 | 0.322 (inactive) | 0.282 | 0.634 (inactive) | 0.373 (inactive) | 1.22 (inactive) | 4.62 (inactive) | 1.96 (inactive) | -1.09 (inactive) | -2.17 (inactive) | -0.315 | 0.0461
C=CCC(OC(C)=O)[C@@H]1[C@@H](N(Cc2cccc3ccccc23)C(=O)Cc2ccc(F)cc2)c2cc(OCCCO)ccc2N1C(=O)c1ccc2ccccc2c1 (stereo not given in full) | 0.937 | 1 | 0.975 | -0.222 | -0.754 | 2.9 | -0.249 (inactive) | -0.774 | -0.45 | 1.25 (inactive) | 0.921 | 0.274 (inactive) | 0.697 (inactive) | 0.339 (inactive) | -0.0057 (inactive) | 0.036 (inactive) | 0.655 (inactive) | 0.83 (inactive) | 0.276 | 0.34
